# Laboratory results: PubChem BioAssay AID651812 (National Center for Advancing Translational Sciences (NCATS), 2012)
# Hit rate of the full screen: of about 2,100 compounds, about 650 (31%) were called active. Another 16% or so got no clear call; they are omitted. Some of the results follow. Values without a mark were called inactive. Calls follow the shape of the dose curve; as a rule, active = well fitted inhibition curve with a large enough effect; inconclusive = small, poorly fitted or top-dose-only effect; inactive = flat fitted curve, though single readings scatter.
# Test: qHTS for inhibitors of Vif-A3G interactions: Cherry picks; also: nearly all actives have a fitted effect of over 80% in size; as to activity, negative = fluorescence increase: % of control where 0% means no effect
# Conditions: HeLa A3G-eYFP + Vif (tagged APOBEC3G with the HIV-1 protein that degrades it), 24 h; Potency: eYFP fluorescence increase; series mostly up to 36.9 µM; activity, negative = fluorescence increase: at the top concentration
# Outline: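 HeLa cells stably expressing A3G-eYFP and Vif, cultured overnight then exposed to compounds at several concentrations for 24 hours at 37 C, 5% CO2; cellular yellow fluorescence (488 nm ex, 500-530 nm em) imaged on Acumen, MG132 positive control.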
# Potency is read from the fitted curve at half-maximal effect.
SMILES,"activity, negative = fluorescence increase",Potency
CCOc1ccccc1C(=O)Nc1c(C(=O)Nc2ccc(F)cc2)oc2ccccc12,-0.823% [at 46.1 µM],
CCOc1ccc(/C=N/NC(=O)c2cc3c(OC)cc(OC)c(OC)c3[nH]2)cc1,1.38%,
COc1ccc2nc(SCC(=O)N3CC(=O)Nc4ccccc43)c(C#N)cc2c1,,23.1 µM (active)
COc1cc2nc(SCC(=O)NCc3ccco3)n(Cc3ccc(Cl)cc3)c(=O)c2cc1OC,,5.8 µM (active)
Cc1cc(N/N=C/c2ccc(O)cc2O)nc(-n2nc(C)cc2C)n1,-1.47%,
COc1cc(/C=C2\SC(=Nc3cccnc3)NC2=O)cc(OC)c1OC,-29.3% [at 46.1 µM],
CCc1c(C)nc(SCC(=O)c2cccs2)c(C#N)c1C,-25.4%,
COc1ccc(-c2cc(C(=O)N/N=C/c3sccc3C)c3ccccc3n2)c(OC)c1,-10.7%,
COc1ccc(OC)c(NC(=O)Cn2c(=O)n(-c3ccc(Cl)cc3)c(=O)c3c(C)c(C)sc32)c1,,14.6 µM (active)
N#C/C(=C/c1ccc(N2CCCCC2)o1)c1cccc(F)c1,,8.2 µM (active)
CCN(CC)C(=O)c1ccc(/C=C/c2c[nH]c3ccccc23)[n+](C)c1,,18.4 µM (active)
CCCC1=[N+](CC(=O)c2ccc(Br)cc2)CCn2cccc21,-10.6% [at 46.1 µM],
COc1ccc(-c2cc(C(F)F)n3ncc(C(=O)N4CCc5ccccc54)c3n2)cc1,-9.78%,
O=C(NNc1ncc(C(F)(F)F)cc1Cl)c1c(Cl)cccc1Cl,-5.87%,
Cc1ccc(S(=O)(=O)N2CCCCC2)cc1NC(=O)Cn1ncc(Cl)c(Cl)c1=O,1.51%,
COc1ccc2cc(C(=O)C3CCCN(Cc4ccccn4)C3)ccc2c1 (stereo not drawn),13.5% [at 46.1 µM],
CNC(=S)N/N=C(\C)c1ccc(Cl)s1,-0.736% [at 46.1 µM],
COc1ccc(-c2cnc3c(NC=O)cc(-c4ccccc4)cn23)cc1OC,-28.9%,
COc1cc(N2CCCC2)c(OC)cc1/C=C(/C#N)c1ccc(F)cc1,,18.4 µM (active)
CCOc1ccccc1C1CC(=O)NC2=C1C(=O)CCC2 (stereo not drawn),-0.477%,
CCN(CC)c1ccc2cc(-c3nnc(-c4ccccc4)o3)c(=O)oc2c1,,0.627 µM (active)

SMILES,"activity, negative = fluorescence increase",Potency
COc1ccccc1NS(=O)(=O)c1cc([N+](=O)[O-])ccc1N/N=C/c1sc(N2CCOCC2)nc1-c1ccccc1,,2.06 µM (active)
COc1ccc(N(C(=O)C(C)C)S(=O)(=O)c2cccs2)cc1,0.154%,
COCCOC(=O)c1[nH]c2c(c1C)C(=O)CC(c1ccccc1)C2 (stereo not drawn),-17%,
CCN(CC)c1nc(C)c(C(=S)Nc2cc([N+](=O)[O-])ccc2Cl)s1,7.74% [at 46.1 µM],
CCCCOc1ccc(/C=C/C2=CC(C)(C)NC(=S)N2)cc1OCC,1.65% [at 46.1 µM],
COc1ccc(C(=O)c2sc3nc4c(c(C(F)(F)F)c3c2N)CN(C(C)=O)CC4)cc1OC,,18.4 µM (active)
CC(CC(=O)Nc1ccc2c(c1)c(=O)n(C)n2-c1ccccc1)c1ccccc1 (stereo not drawn),-10.9%,
CC(C)n1cc(/C=C/c2cc[n+](C)cc2)c2ccccc21,,0.25 µM (active)
CCSC1=N/C(=C\C=C2/Oc3ccccc3N2CC)C(=O)S1,,14.6 µM (active)
CN(C)c1ccc(/C=C2/C[N+](C)(C)C/C(=C/c3ccc(N(C)C)cc3)C2=O)cc1,,9.2 µM (active)
Cc1[nH]c2ccccc2c1/C=C/c1ccnc2ccccc12,-21.3% [at 46.1 µM],
CCN1C(=O)/C(=C/c2ccc(N3CCCC3)cc2)NC1=S,,10.3 µM (active)
O=C(CSc1nc2ccc(Nc3nc(N4CCOCC4)nc(N4CCOCC4)n3)cc2s1)Nc1ccccc1F,,5.8 µM (active)
COc1ccc(C(=O)/C=C/Nc2ccc([N+](=O)[O-])cc2C)c(OC)c1,,11.6 µM (active)
COc1ccc(S(=O)(=O)NN(C)c2nc(C(F)(F)F)nc3ccccc23)cc1,1.47%,
Cc1cc(C)c2nccc(/C=C/c3ccc(N(C)C)cc3)c2c1,,16.4 µM (active)
CCN1CCc2c(sc(-n3cccc3)c2C(C)NC(=O)Nc2ccc(C(=O)OC)cc2)C1 (stereo not drawn),10.3% [at 46.1 µM],
COc1ccc(Nc2nc(C)nc3sc4c(c23)CCC4)cc1O,-8.04%,
COc1ccc(NC(=O)c2c(C)noc2-c2snnc2C)cc1,-5.1%,
Cc1ccc([N+](=O)[O-])cc1-c1ccc(/C=C(\C#N)c2[nH]nc(N)c2C#N)o1,-8.72%,
COc1ccc(CNCC(=O)Nc2ccccc2-n2cccc2)cc1,-5.31%,

SMILES,"activity, negative = fluorescence increase",Potency
CN(C)c1ccc(/C=C2\SC(N3CCCCC3)=NC2=O)cc1,,23.1 µM (active)
Cc1cc(C)cc(NC2=NC3(CCCCC3)N=C(N)N2)c1,-11.4%,
CCN(CC(=O)NCc1ccc(F)cc1)C(=O)/C=C/c1ccc(OC)c(S(=O)(=O)NC(C)C)c1,-20.2%,
CCN(CC)c1ccc2cc(-c3nc(-c4ccccc4)no3)c(=O)oc2c1,,4.61 µM (active)
Cc1ccc(NC(=O)c2ccc(NCc3ccco3)c([N+](=O)[O-])c2)cc1Cl,,18.4 µM (active)
CCN(CC)c1ccc2cc(C(N)=O)c(=N)oc2c1,,23.1 µM (active)
Clc1ccccc1C1CC(c2ccccc2)=Nc2ccccc2N1 (stereo not drawn),-8.72% [at 46.1 µM],
COc1ccc2ccccc2c1C1NC(=O)c2ccccc2N1 (stereo not drawn),-12.9%,
COc1ccc(C(C)(O)c2nc(-c3ccccc3OC)cs2)cc1 (stereo not drawn),-6.82%,
COc1ccc(/C=N/NC(=O)c2cccnc2)cc1COc1ccc(NC(C)=O)cc1,-13.1%,
COc1ccc2nc(NC(=O)c3ccc([N+](=O)[O-])o3)sc2c1,-10.5%,
COc1cc(/C=C/C(=O)c2ccc([N+](=O)[O-])o2)ccc1O,-11.6%,
Cc1ccc(CN(C(=O)c2ccccc2F)c2ccccn2)o1,0.719% [at 46.1 µM],
CCSc1nc2ccccc2n1C(=O)/C=C/c1ccc(OC)c(OC)c1,-5.86%,
Cc1sc2ncn(CC(=O)NCc3ccccc3)c(=O)c2c1C,-0.561%,
C=CCNc1nc2cc(-c3cccc(Cl)c3)sc2c(=O)n1C,0.835%,
Cc1ccc(NC(=O)c2ccc([N+](=O)[O-])s2)cc1S(=O)(=O)N1CCOCC1,3.79%,
Cc1ccc(Cn2c(SCc3ccc(C(=O)NC4CCCC4)cc3)nc3ccncc32)cc1,3.2% [at 46.1 µM],
Cc1c(Cl)cccc1NC(=O)c1oc2ccc(S(=O)(=O)N3CCC4(CC3)OCCO4)cc2c1C,-4.65% [at 46.1 µM],
O=C1CCCN1c1ccc(S(=O)(=O)Nc2ccc3c(c2)OCCO3)cc1,-8.96%,
O=C(NC1CC1)c1cccc2c1C(=O)c1ccc(N3CCC(Cc4ccccc4)CC3)cc1S2(=O)=O,,23.1 µM (active)
